Reference: PubChem BioAssay AID488969 (Vanderbilt High Throughput Screening Facility, 2010)
Whole data set: some 110,000 compounds, median “z-score” near -0.1, cut for the highest 2% near 2. The sample holds the highest values, similar compounds and a random draw of the others, so the mix is not that of the screen. Activity calls are given as the source filed them.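 The calls were made as follows: active = z-score in the third read window above 3 or below -3; inactive = the rest.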

molecular target: Metabotropic glutamate receptor 8 (Rattus norvegicus) (UniProt P70579); assay: mGluR8 Gi/Go-coupled signaling modulation – cell-based, rat, thallium flux, HTS, primary screen (AID 488969); details: HEK293 rat mGluR8, GIRK (G protein-gated inwardly rectifying potassium channel) thallium flux, FluoZin2; at 10 µM; stronger effect = higher value; submaximal glutamate (EC20) added with thallium
Sequence (P70579 whole entry, looked up): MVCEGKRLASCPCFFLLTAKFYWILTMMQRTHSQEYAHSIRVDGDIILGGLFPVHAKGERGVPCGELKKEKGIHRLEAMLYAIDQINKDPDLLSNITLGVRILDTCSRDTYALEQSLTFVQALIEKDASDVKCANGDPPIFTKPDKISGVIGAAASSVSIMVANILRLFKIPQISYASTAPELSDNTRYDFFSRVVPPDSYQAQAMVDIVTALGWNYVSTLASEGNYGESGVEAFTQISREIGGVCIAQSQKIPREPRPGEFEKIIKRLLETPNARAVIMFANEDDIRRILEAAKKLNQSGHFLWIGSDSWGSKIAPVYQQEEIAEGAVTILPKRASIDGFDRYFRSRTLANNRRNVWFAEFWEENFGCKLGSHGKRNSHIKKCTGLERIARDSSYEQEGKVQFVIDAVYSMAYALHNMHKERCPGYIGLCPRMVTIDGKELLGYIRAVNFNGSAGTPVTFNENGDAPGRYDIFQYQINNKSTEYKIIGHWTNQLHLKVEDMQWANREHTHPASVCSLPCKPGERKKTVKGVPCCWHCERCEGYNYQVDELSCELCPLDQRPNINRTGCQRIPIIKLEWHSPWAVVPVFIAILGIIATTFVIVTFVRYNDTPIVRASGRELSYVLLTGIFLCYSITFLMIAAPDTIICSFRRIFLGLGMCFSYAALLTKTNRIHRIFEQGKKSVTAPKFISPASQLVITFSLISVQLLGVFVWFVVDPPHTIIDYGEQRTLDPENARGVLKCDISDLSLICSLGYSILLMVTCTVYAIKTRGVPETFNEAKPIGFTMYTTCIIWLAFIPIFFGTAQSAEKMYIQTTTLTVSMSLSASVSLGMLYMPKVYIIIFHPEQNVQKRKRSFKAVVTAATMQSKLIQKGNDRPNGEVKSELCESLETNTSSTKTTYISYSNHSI

SMILES	z-score
Cc1nn(C)c(C)c1CN(C)C(=O)c1nn2c(c1Br)NC(c1cccs1)CC2C(F)(F)F (centres undefined)	2.24
Brc1ccc(CN2C3=NCCCN3c3ccccc32)cc1	0.755
Cc1cc(NC(=O)/C=C/c2ccccc2Cl)n(-c2nc3ccccc3[nH]2)n1	0.0437
CCOC(=O)c1c(C)[nH]c2c1cc(O)c1ccccc12	4.58 (active)
Cc1ccc(NC(=S)NNC(=O)c2cn(C)nc2C)cc1	0.188
O=C1N=C(N2CCN(c3cccc4ccccc34)CC2)S/C1=C/c1cccs1	-0.0125
O=C(NCc1ccco1)c1ccc(S(=O)(=O)c2cccc(S(=O)(=O)N3CCOCC3)c2)cc1	0.0723
Cc1ccc(-n2nc(CN3CCOCC3)c(-c3ccccc3)c2N)c(C)c1	-0.0359
O=C(Cn1c(=O)oc2cc(S(=O)(=O)N3CCCCCC3)ccc21)NC1CCCCCCC1	-0.034
O=[N+]([O-])c1ccc(-c2cn(-c3ccc(Cl)cc3)c(=S)[nH]2)cc1	2.83
NNC(=O)c1nnn(-c2nonc2N)c1-c1cccs1	-0.0988
O=C(COc1ccccc1)Nc1nnc(-c2ccccc2)o1	-0.421
CC1CCN(c2ccc(C(=O)Nc3ccc4c(c3)OCO4)cc2[N+](=O)[O-])CC1	-0.237
Cc1ccc(/C=N/Nc2ncc(Cl)cc2Cl)s1	0.576
O=C1CC(c2ccccc2)CN1S(=O)(=O)c1ccccc1 (centres undefined)	0.00794
O=C1NC(=O)C2(COC(c3cccnc3)OC2)S1 (centres undefined)	2.49
Cc1nonc1OCC(C)(COc1nonc1C)NC(=O)c1ccc(Cl)cc1	-0.0555
COCCn1c(C)cc(C(=O)COC(=O)c2cncc(Br)c2)c1C	0.145
Oc1cccc(NC(=S)Nc2cccnc2)c1	-0.756
O=C(CCCCCNS(=O)(=O)c1ccc(Br)cc1)NCCN1CCOCC1	0.263
O=C(Nc1cc(C(F)(F)F)ccc1N1CCOCC1)c1cn2ccccc2n1	-0.314
COc1ccc(-c2nnc(SC(C)C(=O)Nc3ccc4c(c3)OCCO4)o2)cc1 (centres undefined)	1.65
CCC(=O)NC(=S)Nc1cccc(NC(=O)c2ccc(Cl)cc2Cl)c1	0.179
Cc1cc(OCC(=O)NCC(C)C)cc(C)c1Br	-0.137
O=C1Nc2ccccc2S/C1=C/Nc1cccc(Cl)c1	-0.29
CC(C)(C)c1ccc(S(=O)(=O)NCC(=O)N2CCN(C(=O)c3ccco3)CC2)cc1	-0.0781

SMILES	z-score
O=C(CNC(=O)c1ccccc1F)NCCOc1cccc(Cl)c1Cl	-0.0129
Cc1c(NC(=O)CSc2nccn2C)c(=O)n(-c2ccccc2)n1C	-0.0895
CCC(c1c(C)[nH]oc1=O)c1c(C)[nH]oc1=O	0.119
CCCCC(=O)NC(=S)NNC(=O)CC#N	-0.265
O=C(OCCN1C(=O)c2cccc3c(N4CCOCC4)ccc(c23)C1=O)c1cccc(Cl)c1	2.81
Cc1nn(Cc2ccc(Cl)cc2)c(C)c1NC(=O)C1CC=CCC1C(=O)O (centres undefined)	-0.0201
CNC(=O)c1ccc(-n2nc(C)cc2-c2ccccc2)cc1	-0.167
Cc1nn(-c2cc(C)c3ccccc3n2)c2c1CCC2	0.557
CCOC(=O)c1cccc(NC(=O)C2CCCN2S(=O)(=O)c2cccc3cccnc23)c1 (centres undefined)	-0.226
Cc1noc(C)c1S(=O)(=O)N1CCC(Cc2ccccc2)CC1	2.68
Cc1cc2nc3c(c(=O)n2[nH]1)CCCC3	-0.219
CCN=c1scc(-c2ccccc2)n1/N=C/c1ccccn1	-0.0993
CCOc1ccc(CCNC(=O)C2CCN(c3nnc(-n4cccc4)s3)CC2)cc1OCC	-1.57
COc1ccc(Cn2c(O)c(C=Nc3ccc(OC)cc3)c3ccccc3c2=O)cc1	-0.178
Cc1ccc2oc(-c3cccc(NC(=S)NC(=O)/C=C/c4ccco4)c3)nc2c1	-0.494
COc1ccc(OC)c(Nc2ncnc3c2cnn3-c2ccccc2)c1	-0.143
COc1ccc(C(=O)c2ccc(CC#N)s2)cc1	-0.0619
O=C(CCNC(=O)c1ccccc1Cl)Nc1cccc(C(F)(F)F)c1	-0.204
CN(C)S(=O)(=O)c1ccc(NC(=O)/C=C/c2ccccc2Cl)cc1	-0.0315
Cc1ccc(Cn2c(SCC(=O)NCC3CCCO3)nc3c(sc4ccccc43)c2=O)cc1 (centres undefined)	2.06
COc1ccc2nc(SCC(=O)NC3CCCc4ccccc43)[nH]c2c1 (centres undefined)	0.0427
Cc1oc(C(C)(C)C)cc1C(=O)Nc1cccc(C(=O)O)c1	-2.4
O=C(NCc1ccccc1)c1ccc2c(=O)n(CCCN3CCCC3=O)c(=S)[nH]c2c1	4.92 (active)
Cc1c(Cl)cccc1NC(=S)NNc1ncc(C(F)(F)F)cc1Cl	0.506
S=c1[nH]nc(-c2cccnc2)n1C1CCCCC1	0.738
Cc1ccc(-c2nc3ccccc3o2)cc1NC(=S)NC(=O)/C=C/c1ccco1	0.0248

SMILES	z-score
CC(=O)c1ccc(OCC(O)CN2C(C)CCCC2C)cc1 (centres undefined)	-0.288
CN(CC(O)COc1ccc(OCC(O)CN(C)C2CCCCC2)cc1)C1CCCCC1 (centres undefined)	1.64
Cc1cc(/C=C(/C#N)c2nc3ccccc3[nH]2)c(C)n1-c1cccc([N+](=O)[O-])c1	-0.533
COC(=O)c1oc2ccc(Br)cc2c1NC(=O)CN1CCN(C)CC1	2.22
C=CCC1(O)CC(c2ccco2)NC(c2ccco2)C1CCC (centres undefined)	1.08
Cc1ccc(-c2noc(CCC(=O)NCCN3CCOCC3)n2)cc1	-0.472
CN(C)CCNc1oc(-c2cccc(Cl)c2)nc1C#N	2.54
CC(=O)c1ccc(NC2CC(O)C(O)CO2)cc1 (centres undefined)	2.32
O=C(NCCCN1CCCC1=O)c1ccccc1NS(=O)(=O)c1ccc(Br)cc1	-0.938
CCOC(=O)CNC(=O)CSc1nc2ncc(Br)cc2[nH]1	0.941
Cc1ccc(-n2ncc3c(SCc4ccccc4)ncnc32)cc1	2.51
CSc1nnc(C2CCCN2)n1C (centres undefined)	0.383
CC(C)c1ccc(OCC(=O)NC(=S)Nc2ccc3c4c(cccc24)CC3)cc1	1.27
Cc1ccc(OCC(=O)Nc2ccc(S(=O)(=O)Nc3onc(C)c3C)cc2)cc1	0.0571
CC(C)CCn1c(S(=O)(=O)O)nc2ccccc21	3.16 (active)
CCOC(=O)c1sc2ncnc(NCc3ccco3)c2c1C	14.7 (active)
CC(=O)c1c(C)[nH]c(C(=O)CSc2nnc(-c3ccccc3)o2)c1C	-0.229
CO/N=C/NC(=O)c1c(OC)ccnc1Oc1cccc(C(F)(F)F)c1	0.0176
O=C(Nc1nnc(-c2ccco2)o1)c1ccc2ccccc2c1	2.95
Cc1ccc(Cn2c(SCC(=O)N/N=C/c3ccc(C)o3)nc3ccccc32)cc1	-0.169
CCOc1ccc2c(c1)-c1c(ssc1=S)C(C)(C)N2C	-0.11
Cc1cc(/C=N/NC(N)=O)c(C)c(CO)c1	-0.0977
S=C(NCc1ccc(Cl)cc1Cl)Nc1ccccc1	3.34 (active)
Cc1ccnc(NC(=O)c2cccs2)c1	-0.306
CCOC(=O)C1CCCN(C(=O)c2cc3c(-c4cccc(OC)c4)nn(C)c3s2)C1 (centres undefined)	-0.832
O=C1CCC(/C=C/c2ccccc2)=NN1Cc1ccc(Cl)c(Cl)c1	13.4 (active)

SMILES	z-score
CC(C)CCn1c(CN2CCN(Cc3ccccc3)CC2)nc2c1c(=O)n(C)c(=O)n2C	0.709
CC(=O)Cc1nsc(NC(=O)c2cc(-c3ccc(Cl)c(Cl)c3)oc2C)n1	-0.22
CCOC(=O)CC1C(=O)NCCN1Cc1cccc(OC)c1 (centres undefined)	-0.139
Clc1ccc(C2=Nn3c(nnc3-c3cccs3)SC2)cc1	-0.153
O=C(CN(C(=O)c1cccc([N+](=O)[O-])c1)C1CCCCC1)Nc1ccc(Cl)c([N+](=O)[O-])c1	-0.137
CCn1cc(C2=NC(C)CO2)c2ccccc21 (centres undefined)	-0.418
COc1ccc(/C=c2\s/c(=C/C(=O)c3ccc(C)cc3)[nH]c2=O)c(OC)c1	0.0664
O=C(Nc1cnn(C23CC4CC(CC(C4)C2)C3)c1)c1cc(-c2ccccc2)on1	0.107
CC(C)(C)c1ccc(OCC(=O)N/N=C/c2ccsc2)cc1	0.2
O=C(CN1CCN(c2ccccc2)CC1)Nc1ccc(-n2cnnn2)cc1	0.659
COc1ccccc1C(=O)Nc1ccc(C)cc1C(=O)c1ccccc1	-0.242
CCOC(=O)c1nnn(CC(=O)Nc2ccccc2OC)c1C(=O)OCC	-0.326
O=C(Nc1cc(C(=O)N2CCCC2)ccc1N1CCCC1)c1ccccc1	-1.7
CC(=O)Nc1ccccc1C(=O)N1CCc2ccccc21	1.03
O=C(CCSCCc1ccccn1)Nc1ccc(Br)cc1F	-0.191
O=C(NCC1CCCO1)C(c1cccs1)N(Cc1ccccc1Cl)C(=O)c1ccc(-c2ccccc2)[nH]1 (centres undefined)	2.14
CCOc1ccc2oc(-c3ccccc3)c(C(=O)N3CCN(CCO)CC3)c2c1	-0.457
Cc1ccc(NC(=O)c2cc(N3C(=O)C=CC3=O)ccc2Cl)cc1C	-0.0892
O=C(N/N=C/C1CCCCC1)c1cc(Cl)ccc1O	0.618
CC(=O)c1ccc(NC(=O)CCn2c(=O)oc3ccccc32)cc1	-0.318
CO/N=C/c1ccc(Sc2ccc(C)cc2)c([N+](=O)[O-])c1	-0.349
CCOC(=O)C(C)n1cnc2c1c(=O)[nH]c(=O)n2C (centres undefined)	-0.374
CCn1c2ccccc2c2cc(NC(=O)C/C(C)=N/NC(=O)c3ccccc3N)ccc21	-0.0756
Cc1cccc(NC(=O)NC(C)CCc2ccccc2)c1 (centres undefined)	4.17 (active)
Cc1ccc(NC(=O)c2ccc(C(C)(C)C)cc2)cc1[N+](=O)[O-]	2.5
CCc1ccc(Nc2nnc(SCC(=O)N(C)CC(=O)Nc3ccccc3CC)s2)cc1	-0.439
